# Among all 16,000 compounds or so, about 2,600 (16%) were called active. Not shown: some 20% with an inconclusive outcome. Calls follow the shape of the dose curve; as a rule, active = well fitted curve in the direction sought with a large enough effect; inconclusive = small, poorly fitted or top-dose-only effect, or effect the other way; inactive = no such curve, though single readings can be large or run the other way. Not all results are given here. A structure can be active in one record and inactive in another.
# Target: Cytochrome P450 2D6 (Homo sapiens) (UniProt P10635)
# Assay: Cytochrome panel assay with activity outcomes
# Details: recombinant CYP, pro-luciferin dealkylation, luminescence, p450-cyp2d6; series mostly up to 57.1 µM
# % is scaled to controls: 0 for no effect and ±100 for the full control effect.
# Cytochrome P450 2D6 (Homo sapiens), sequence (P10635 whole entry, looked up): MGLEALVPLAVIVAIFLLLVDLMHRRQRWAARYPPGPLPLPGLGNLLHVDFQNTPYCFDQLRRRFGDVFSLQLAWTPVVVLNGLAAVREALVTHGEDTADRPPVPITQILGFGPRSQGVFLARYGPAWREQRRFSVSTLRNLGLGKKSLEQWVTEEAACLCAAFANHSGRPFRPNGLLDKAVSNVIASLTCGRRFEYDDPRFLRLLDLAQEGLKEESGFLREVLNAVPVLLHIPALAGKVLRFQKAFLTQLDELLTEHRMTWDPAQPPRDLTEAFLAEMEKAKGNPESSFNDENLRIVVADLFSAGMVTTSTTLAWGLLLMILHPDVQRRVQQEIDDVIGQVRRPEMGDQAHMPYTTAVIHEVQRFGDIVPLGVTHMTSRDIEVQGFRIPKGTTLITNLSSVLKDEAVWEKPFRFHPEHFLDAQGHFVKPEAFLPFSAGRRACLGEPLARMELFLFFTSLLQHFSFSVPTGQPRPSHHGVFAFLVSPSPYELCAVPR
Compound,"activity, negative = inhibition",AC50
COc1ccc(C(=O)Nc2cccc(/C(C)=N/NC(=O)c3ccc([N+](=O)[O-])cc3)c2)cc1OC,–,inactive
CN(CC(=O)O/N=C(\N)c1ccccn1)S(=O)(=O)c1ccccc1,–,inactive
C[C@@]12CC3CC(N)(C1)C[C@@](C)(C3)C2,–,inactive
CC(C)(C)C(=O)NC(=C(Cl)Cl)P(=O)(O)O,–,inactive
O=C(CNC(=O)c1ccccn1)N/N=C/c1ccccc1,–,inactive
Cc1ccc(-c2nn(-c3ccccc3)cc2/C=N/NS(=O)(=O)c2ccccc2)cc1,–,inactive
COCCCNC(=O)Cn1nc(-c2ccccc2OC)ccc1=O,–,inactive
N#CCCn1c(=O)cnc2cnc(N3CCOCC3)nc21,–,inactive
CC(=O)[C@@]1(O)CC[C@H]2[C@H]3C[C@@H](C)C4=CC(=O)C=C[C@]4(C)[C@@]3(F)[C@@H](O)C[C@]21C,–,inactive
Cc1ccc(SCc2nnc(NC(=O)c3ccccc3)s2)cc1,–,inactive
COc1ccccc1CNc1ncncc1-c1cccc(C#N)c1,–,15.8 µM (active)
Cc1ccc(C(C(=O)NCc2ccco2)N(C(=O)CNC(=O)c2cccs2)c2ccc(C)cc2)cc1 (centres undefined),–,inactive
CCCCN(C(=S)Nc1ccccc1)C1CCS(=O)(=O)C1 (centres undefined),–,inactive
c1ccc2c(CC3=NCCN3)cccc2c1,–,7.94 µM (active)
O=C(CCc1ccccc1)Nc1ncn[nH]1,–,inactive
CCN(CC)c1ccc(C(=O)OCc2cc(=O)oc3cc(O)ccc23)cc1,–,inactive
O=S(=O)(c1ccccc1)N1CCCC1c1nc2ccccc2s1 (centres undefined),–,inactive
Cc1cc(C)nc(Nc2n[nH]c(COc3cccc4ccccc34)n2)n1,–,inactive
CCNc1ncc2nc(-c3cc(F)cc(F)c3)c(=O)n(CCOC)c2n1,–,0.316 µM (active)
COc1ccc(NC(=O)COc2ccc(CNCCCN3CCOCC3)cc2OC)cc1,–,inactive
O=C(NCCNc1ccc([N+](=O)[O-])cc1)c1ccccc1Br,–,11.2 µM (active)
O=c1c(CCc2ccccc2)nc2cnc(Oc3cccc(Cl)c3)nc2n1C[C@H]1CCCO1,–,inactive
CO[C@H]1[C@H](O[C@H]2O[C@@H](C)[C@@H](O[C@@H]3C[C@](C)(O)[C@H](OC(=O)CC(C)C)[C@H](C)O3)[C@@H](N(C)C)[C@@H]2O)[C@@H](CC=O)C[C@@H](C)[C@@H](O)/C=C\C=C/C[C@@H](C)OC(=O)C[C@H]1OC(C)=O,3.01% [at 25.6 µM] (inactive),–
Cc1noc(C)c1-c1nccc(Nc2ccc(F)cc2)n1,–,inactive
O=C(NC(=S)Nc1cccc(Cl)c1N1CCCC1)c1ccc(-c2cccc([N+](=O)[O-])c2)o1,–,inactive

Compound,"activity, negative = inhibition",AC50
O=c1oc(-c2ccco2)nc2c1cnn2-c1ccccc1,–,inactive
CC1=C(C#N)C(Nc2ccc(Cl)cn2)(C(F)(F)F)C(=O)N1 (centres undefined),–,inactive
CSc1nsc(SC)c1NC(=O)Nc1ccccn1,–,inactive
Cn1cccc1CC(=O)N/N=C\c1cccs1,–,inactive
CCOC(=O)C1C(=O)C=C(c2ccc(C)cc2)CC1c1ccco1 (centres undefined),–,inactive
COc1ccc2[nH]cc(CCNc3cc(-c4ccoc4)ncn3)c2c1,–,12.6 µM (active)
CCCCCNCc1cccc(Br)c1,–,2 µM (active)
O=c1c2ccc(Cl)cc2nc(-c2cccc(C(F)(F)F)c2)n1O,–,inactive
O=C(NCCCN1CCN(c2cccc(Cl)c2)CC1)C1CCC(=O)N1Cc1ccccc1Cl (centres undefined),–,5.01 µM (active)
OCCNc1ncnc2nc[nH]c12,-4.05% [at 11.4 µM] (inactive),–
CCn1c(=O)cc(OCC(=O)Nc2cccnc2)c2ccccc21,–,6.31 µM (active)
C/C(=N\NC(=S)Nc1cccc(C)c1)c1ccccc1,–,inactive
Cc1[nH]nc(N2CCCCCC2)c1[N+](=O)[O-],–,15.8 µM (active)
CO[C@H]1COC(=O)C/C=C\[C@H](C)COC(=O)[C@@H](OCc2ccccc2)/C=C\[C@@H]1C,-13.9% [at 11.4 µM] (inactive),–
C=CC[C@@H]1C=C[C@H](O/N=C(\C)CCN2CCc3nc(-c4ccccc4)c(-c4ccccc4)cc3C2)[C@H](CO)O1,0.49% [at 11.4 µM] (inactive),–
COCC(=O)N1CCC[C@@]2(CCN(C(=O)Nc3cccc(F)c3)C2)C1,–,inactive
CCOC(=O)C1=C(CSc2nc3ccccc3s2)NC(=O)NC1c1cccc([N+](=O)[O-])c1 (centres undefined),–,inactive
C/C(=N\NC(=S)Nc1ccc(F)cc1)C1CC1,–,inactive
O=C(Nc1ccc(Cl)cc1)NC1CCCCC1,–,inactive
CNc1ccnc(-c2c(C)noc2C)n1,–,inactive
C[C@@H]1NCC[C@H](CC(=O)O)[C@H]1CC(=O)O,5.62% [at 11.4 µM] (inactive),–
CC(C)=NO[C@@H](C)c1cn([C@@H]2COC[C@@H]2O)nn1,14.3% [at 11.4 µM] (inactive),–
Cc1cc2c(cc1C)NC1=C(N2)O[C@H](c2c[nH]c3ccc(COc4ccccc4)cc23)C1=O,-9.09% [at 11.4 µM] (inactive),–
CCCS(=O)(=O)N1CCCC(C(=O)NCCN2CCC(Cc3ccccc3)CC2)C1 (centres undefined),–,0.501 µM (active)
CCN1C(=O)[C@H]2[C@H]3[C@H](O)[C@H](O)C/C(=N/NC(=O)OCc4ccccc4)[C@H]3CC[C@@H]2C1=O,1.32% [at 11.4 µM] (inactive),–

Compound,"activity, negative = inhibition",AC50
Cn1cc(/C=C2/SC(=O)N(CC(=O)Nc3ccc4c(c3)OCO4)C2=O)c2ccccc21,–,inactive
CC(=O)c1cc2ccccc2oc1=O,-7.3% [at 25.6 µM] (inactive),–
C=CC[C@@H]1C=C[C@H](ON=C(C)C)[C@H](CO)O1,9.56% [at 11.4 µM] (inactive),–
CCc1ccc2c(c1)cc(CN(C(=S)Nc1cccc(C)c1)C1CC1)c1nnnn12,–,inactive
O=C(N/N=C/c1ccc(OCc2ccccc2)cc1)c1cccs1,–,inactive
CC(C)c1ccc(C(=O)CC2(O)C(=O)N(CN3CCOCC3)c3ccccc32)cc1 (centres undefined),–,inactive
CC(=O)OC[C@@H]1O[C@H](CCO/N=C(\C)CCC(=O)OC[C@@H]2O[C@H](C#Cc3ccccc3)C=C[C@@H]2Oc2ccc(C)cc2)C=C[C@@H]1OC(C)=O,15.9% [at 11.4 µM] (inactive),–
CCOc1ccc(CC(=O)C2C(=O)CCCC2=O)cc1OCC,–,inactive
CN[C@]1(C)[C@@H]2CC[C@@H](C2)C1(C)C,–,inactive
Clc1ccccc1-c1nc(-n2ccnc2)c2ccccc2n1,–,12.6 µM (active)
COc1ccc(NC(=S)N2CCN(C/C=C/c3ccccc3)CC2)cc1OC,–,inactive
Cc1ccc2cc(CCNC(=O)c3ccc(Br)o3)c(=O)[nH]c2c1,–,inactive
O=C1C=CC(=Nc2cccc3c(N=C4C=CC(=O)O4)cccc23)O1,3.55% [at 11.4 µM] (inactive),–
Cc1cc2[nH]c(=O)c3ccccc3n2n1,–,inactive
OC[C@@H]1NC[C@@H](O)[C@@H](O)[C@H]1O,–,inactive
O=C(c1ccc2c(c1)N(Cc1ccc(F)cc1)C(=O)CS2)N1CCOCC1,–,inactive
CCNc1ncc2ncc(=O)n(C[C@H]3CCCO3)c2n1,–,inactive
N#C/C(=C\c1ccccc1)c1nc2ncccc2[nH]1,–,inactive
CC(=O)O[C@]1(C(C)=O)CC[C@@H]2[C@@H]3C=C(Cl)C4=CC(=O)[C@H]5C[C@@H]5[C@]4(C)[C@H]3CC[C@]21C,–,inactive
C[N+]1(C)CCc2cc3c(cc2[C@@H]1[C@@H]1C(=O)Oc2c1ccc1c2OCO1)OCO3,–,12.6 µM (active)
c1ccc(CNc2nc(-c3ccoc3)nc3ccccc23)cc1,–,10 µM (active)
COc1cccc(OC)c1OCCNC[C@@H]1COc2ccccc2O1,–,251 nM (active) and inactive
CC(=O)OCC1=C(C(=O)O)N2C(=O)[C@@H](NC(=O)Cc3cccs3)[C@@H]2SC1,–,inactive
O=C(OCc1nc2ccccc2[nH]1)C12CC3CC(CC(C3)C1)C2,–,15.8 µM (active)
CSc1cc(C)nc(NC(C)=O)n1,–,inactive

Compound,"activity, negative = inhibition",AC50
O=C(c1ccc(Br)cc1)c1cc([N+](=O)[O-])ccc1N1CCCCC1,–,inactive
CCOC(=O)Cc1cc(=O)n2[nH]c(C)c(C#N)c2n1,–,inactive
O=c1c(-c2cccc(Cl)c2)nc2cncnc2n1-c1ccccc1,–,inactive
C[C@@]12CCC(=O)C=C1CC[C@H]1[C@@H]2[C@@H](O)C[C@]2(C)[C@@H]1CC[C@@]2(O)C(=O)CO,17% [at 11.4 µM] (inactive),–
CCOc1ccc(NC(=O)c2oc3ccccc3c2NC(=O)CC)cc1,–,inactive
Cc1ccc2c(c1)nnn2C1CCN(CC(=O)N2c3ccccc3CC2C)CC1 (centres undefined),–,25.1 µM (active)
CCCCN1C(=O)CC(Sc2ccccc2C(=O)O)C1=O (centres undefined),–,inactive
O=C(CCCCCn1c(=O)[nH]c2ccsc2c1=O)NCc1ccc2c(c1)OCO2,–,17.8 µM (active)
C[C@](O)(c1ccccc1)c1nccc2ccccc12,-11.5% [at 11.4 µM] (inactive),–
COC(=O)CN(c1ccc(OC)cc1)S(=O)(=O)c1c(C)noc1C,–,inactive
CN1CCc2c(c3c(n2C)CCN(C)[C@H]3c2ccccc2F)[C@@H]1c1ccccc1F,–,inactive
CC(C)(N=NC(C)(C)C1=NCCN1)C1=NCCN1,6.75% [at 11.4 µM] (inactive),–
Cc1ccccc1N1CCN(S(=O)(=O)C[C@@]23CC[C@H](C[C@H]2NC(=O)[C@@H](N)CCS(C)(=O)=O)C3(C)C)CC1,–,inactive
CNC(=O)/C(C#N)=c1\s/c(=C/C(=O)OC)c(=O)n1-c1ccccc1,–,inactive
c1csc(CNc2nc(-c3ccoc3)nc3ccccc23)c1,–,3.98 µM (active)
Cc1cc(Oc2ccc(-c3ccccc3)cc2)nc(N2CCOCC2)n1,–,inactive
CSC1=N/C(=C\c2ccc(Br)o2)C(=O)S1,–,inactive
CCC(=O)NC(Nc1sc2c(c1C(=O)OC)CCCC2)(C(F)(F)F)C(F)(F)F,–,inactive
CC1(C)Oc2cc(N)c([N+](=O)[O-])cc2O1,–,inactive
O=C(CC(=O)NN=C1CCCC1)NCCc1ccccc1,–,inactive
Cc1ccc(C(=O)C(OC(=O)COc2ccccc2C)c2ccccc2)cc1 (centres undefined),–,inactive
CN1CCN(c2ccncc2S(=O)(=O)N2CCN(C)CC2)CC1,0.642% [at 11.4 µM] (inactive),–
O=C1CSC2(CCN(CCCN3c4ccccc4Sc4ccc(Cl)cc43)CC2)N1,–,0.631 µM (active)
CCOC(=O)c1cnc(SCCc2ccccc2)nc1N,–,2 µM (active)

# Reference: PubChem BioAssay AID1851 (National Center for Advancing Translational Sciences (NCATS), 2009)
